Data on ten compounds can be found in PubChem BioAssay (NCI).

Assay [1] in a line: NCI Yeast Anticancer Drug Screen. Data for the rad50 strain (AID 155).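 Also: 0% = growth of vehicle-only cultures of the same strain.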 Conditions: S. cerevisiae rad50 strain growth inhibition, stronger effect = higher value. The procedure, abridged:
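Relative growth inhibition (compound vs vehicle) was measured in yeast with a defined repair-gene alteration.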

The nature of assay [2]: NCI Yeast Anticancer Drug Screen. Data for the mec2-1 strain (AID 157). As to conditions: S. cerevisiae mec2-1 strain, stronger effect = higher value. The procedure, abridged:
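mec2-1 yeast strain, carrying an alteration in DNA damage repair or cell cycle control, was exposed to compounds; growth inhibition was measured relative to vehicle-treated controls.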

Assay [3] can be described thus: NCI Yeast Anticancer Drug Screen. Data for the sgs1 mgt1 strain (AID 161).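 Also: 0% = growth of cultures given vehicle only.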 As to conditions: S. cerevisiae sgs1 mgt1 strain, stronger effect = higher value. The procedure, abridged:
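Percent growth inhibition was derived by comparing compound-exposed mutant yeast with vehicle-exposed cultures. The strain carries alterations in DNA damage repair.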

Assay [4] is described as follows: NCI Yeast Anticancer Drug Screen. Data for the cln2 rad14 strain (AID 165).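 Also: 0% = growth equal to vehicle treated cultures.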 As to conditions: S. cerevisiae cln2 rad14 strain, stronger effect = higher value. A digest of the protocol: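 Yeast carrying cln2 and rad14 alterations (cell cycle control and DNA damage repair) were exposed to compounds. Growth inhibition was measured against vehicle-treated controls.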
Assay [5] is described as follows: NCI Yeast Anticancer Drug Screen. Data for the bub3 strain (AID 167). As to conditions: S. cerevisiae bub3 mutant strain, stronger effect = higher value. The procedure, abridged:
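Screening used yeast with an engineered genetic alteration affecting cell cycle control. Compound-exposed cultures were compared with vehicle cultures, and reduced growth was taken as inhibition.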

Assay [6] is described as follows: NCI Yeast Anticancer Drug Screen. Data for the mlh1 rad18 strain (AID 175). Conditions: S. cerevisiae mlh1 rad18 strain growth inhibition, stronger effect = higher value. The procedure, abridged: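 Growth inhibition of the yeast strain was measured after compound exposure and expressed relative to vehicle-treated controls. The strain carries defined defects in DNA damage repair.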

Setting [7] is: at 5.0 µM (retest, dose inferred, filed as 0.5).
Setting [8] is: at 50.0 µM (retest, dose inferred, filed as 5.0).

This is part of a sample that, as a whole, favours compounds with a hit. Of some 79,000 tested, about 15% had one in any assay. Values without a mark were called inactive. The source made the active and inactive calls. Rule as the data show it: active = growth inhibition above about 70%; inactive = the rest.

Regarding `[Cl][Ge]([c]1ccccc1)[c]1ccccc1.[Cl][Ge]([c]1ccccc1)[c]1ccccc1`, the growth inhibition was 22% in assay [1] (setting [7]); 73% (active) in assay [1] (setting [8]); 33.4% in assay [1] (at 50.0 µM); 19% in assay [2] (setting [7]); 79% (active) in assay [2] (setting [8]); 41.5% in assay [2] (at 50.0 µM). In addition, the growth inhibition in assay [3] (setting [7]) is 23%; in assay [3] (setting [8]), 80% (active); in assay [3] (at 50.0 µM), 55.1%; in assay [4] (setting [7]), 4%; in assay [4] (setting [8]) it was 70% (active); in assay [4] (at 50.0 µM) it was -4.65%. Moreover, the growth inhibition in assay [5] (setting [7]) was 16%; in assay [5] (setting [8]), 80% (active); in assay [5] (at 50.0 µM) it was 34.5%; in assay [6] (setting [7]), 12%; in assay [6] (setting [8]), 78% (active); in assay [6] (at 50.0 µM), 76.3% (active).
On to `C/C(=N\NC(=S)NCCCNC(=S)N/N=C(\C)c1ccccn1)c1ccccn1`, for which the growth inhibition was 8% in assay [1] (setting [7]); 66% in assay [1] (setting [8]); 82.5% (active) in assay [1] (at 50.0 µM); 9% in assay [2] (setting [7]); 75% (active) in assay [2] (setting [8]); 82.4% (active) in assay [2] (at 50.0 µM). The growth inhibition in assay [3] (setting [7]) was 10%; in assay [3] (setting [8]), 77% (active); in assay [3] (at 50.0 µM), 86.2% (active); in assay [4] (setting [7]), 18%; in assay [4] (setting [8]), 78% (active); in assay [4] (at 50.0 µM), 83.3% (active). Also, the growth inhibition in assay [5] (setting [7]) was 0%; in assay [5] (setting [8]), 60%; in assay [5] (at 50.0 µM), 83.1% (active); in assay [6] (setting [7]), 17%; in assay [6] (setting [8]) it was 85% (active); in assay [6] (at 50.0 µM) it was 88.9% (active).
For the compound `C(=C\c1ccc(-[n+]2nc(-c3ccccc3)nn2-c2ccccc2)cc1)/c1ccccc1`, the growth inhibition in assay [1] (setting [7]) is 85% (active); in assay [1] (setting [8]), 98% (active); in assay [1] (at 50.0 µM), 91.5% (active); in assay [2] (setting [7]), 81% (active); in assay [2] (setting [8]) it was 100% (active); in assay [2] (at 50.0 µM), 93.4% (active). The growth inhibition in assay [3] (setting [7]) was 79% (active); in assay [3] (setting [8]), 100% (active); in assay [3] (at 50.0 µM), 93.4% (active); in assay [4] (setting [7]), 54%; in assay [4] (setting [8]) it was 99% (active); in assay [4] (at 50.0 µM), 93.2% (active). The growth inhibition in assay [5] (setting [7]) is 86% (active); in assay [5] (setting [8]) it was 99% (active); in assay [5] (at 50.0 µM) it was 92.3% (active); in assay [6] (setting [7]), 95% (active); in assay [6] (setting [8]), 99% (active); in assay [6] (at 50.0 µM) it was 90.9% (active).
As for `Cc1cc(C)nc(/C=C/c2ccccc2)c1`, the growth inhibition in assay [1] (setting [7]) is -1%; in assay [1] (setting [8]) it was -10%; in assay [1] (at 50.0 µM), 98.5% (active); in assay [2] (setting [7]), 1%; in assay [2] (setting [8]), 7%; in assay [2] (at 50.0 µM) it was 96.6% (active). The growth inhibition in assay [3] (setting [7]) was -9%; in assay [3] (setting [8]), 22%; in assay [3] (at 50.0 µM), 98.6% (active); in assay [4] (setting [7]) it was -1%; in assay [4] (setting [8]) it was 16%; in assay [4] (at 50.0 µM) it was 94.1% (active). Further, the growth inhibition in assay [5] (setting [7]) is 18%; in assay [5] (setting [8]), 29%; in assay [5] (at 50.0 µM), 97.1% (active); in assay [6] (setting [7]), 10%; in assay [6] (setting [8]), 18%; in assay [6] (at 50.0 µM), 97.8% (active).
Regarding `COc1ccc(C2=C(Cl)C(=O)N(c3ccccc3C)C(=O)C2(Cl)Cl)cc1`, the growth inhibition in assay [1] (setting [7]) is 66%; in assay [1] (setting [8]) it was 95% (active); in assay [1] (at 50.0 µM), 94.3% (active); in assay [2] (setting [7]), 17%; in assay [2] (setting [8]) it was 97% (active); in assay [2] (at 50.0 µM), 97.8% (active). Moreover, the growth inhibition is 83% (active) in assay [3] (setting [7]); 97% (active) in assay [3] (setting [8]); 97.9% (active) in assay [3] (at 50.0 µM); 24% in assay [4] (setting [7]); 94% (active) in assay [4] (setting [8]); 85.4% (active) in assay [4] (at 50.0 µM). The growth inhibition was 44% in assay [5] (setting [7]); 95% (active) in assay [5] (setting [8]); 94.1% (active) in assay [5] (at 50.0 µM); 70% (active) in assay [6] (setting [7]); 93% (active) in assay [6] (setting [8]); 97.7% (active) in assay [6] (at 50.0 µM).
Take `Cc1cc(C(=O)CBr)c(CN2C(=O)c3ccccc3C2=O)c(=O)n1C`: the growth inhibition was 17% in assay [1] (setting [7]); 98% (active) in assay [1] (setting [8]); 63.3% in assay [1] (at 50.0 µM); 49% in assay [2] (setting [7]); 99% (active) in assay [2] (setting [8]); 12.3% in assay [2] (at 50.0 µM). Also, the growth inhibition was 25% in assay [3] (setting [7]); 99% (active) in assay [3] (setting [8]); 74.3% (active) in assay [3] (at 50.0 µM); 11% in assay [4] (setting [7]); 98% (active) in assay [4] (setting [8]); 2% in assay [4] (at 50.0 µM). Also, the growth inhibition in assay [5] (setting [7]) is 18%; in assay [5] (setting [8]), 98% (active); in assay [5] (at 50.0 µM) it was 31.2%; in assay [6] (setting [7]) it was 64%; in assay [6] (setting [8]), 99% (active); in assay [6] (at 50.0 µM) it was 38%.
For the compound `O=Cc1cc2c(s1)C(=O)c1sccc1C2=O`, the growth inhibition is 93% (active) in assay [1] (setting [7]); 99% (active) in assay [1] (setting [8]); 88.8% (active) in assay [1] (at 50.0 µM); 96% (active) in assay [2] (setting [7]); 99% (active) in assay [2] (setting [8]); 91.8% (active) in assay [2] (at 50.0 µM). The growth inhibition in assay [3] (setting [7]) is 84% (active); in assay [3] (setting [8]), 99% (active); in assay [3] (at 50.0 µM), 89% (active); in assay [4] (setting [7]), 52%; in assay [4] (setting [8]), 97% (active); in assay [4] (at 50.0 µM), 91.7% (active). Besides, the growth inhibition in assay [5] (setting [7]) is 94% (active); in assay [5] (setting [8]), 99% (active); in assay [5] (at 50.0 µM) it was 90% (active); in assay [6] (setting [7]), 92% (active); in assay [6] (setting [8]) it was 99% (active); in assay [6] (at 50.0 µM), 90.3% (active).
For `NNc1ccccc1[N+](=O)[O-]`, the growth inhibition was 8% in assay [1] (setting [7]); 80% (active) in assay [1] (setting [8]); 89% (active) in assay [1] (at 50.0 µM); 8% in assay [2] (setting [7]); 84% (active) in assay [2] (setting [8]); 89.2% (active) in assay [2] (at 50.0 µM). For the same compound, the growth inhibition in assay [3] (setting [7]) is -2%; in assay [3] (setting [8]), 62%; in assay [3] (at 50.0 µM) it was 84.6% (active); in assay [4] (setting [7]), 24%; in assay [4] (setting [8]) it was 82% (active); in assay [4] (at 50.0 µM), 77.2% (active). Also, the growth inhibition in assay [5] (setting [7]) was 6%; in assay [5] (setting [8]) it was 98% (active); in assay [5] (at 50.0 µM), 88.5% (active); in assay [6] (setting [7]), -11%; in assay [6] (setting [8]), 96% (active); in assay [6] (at 50.0 µM), 83.3% (active).
Take `N#CCCN(CCC#N)Cc1cc(-c2ccccc2)ccc1O`: the growth inhibition was 5% in assay [1] (setting [7]); 55% in assay [1] (setting [8]); 87.5% (active) in assay [1] (at 50.0 µM); 1% in assay [2] (setting [7]); 19% in assay [2] (setting [8]); 55% in assay [2] (at 50.0 µM). The growth inhibition in assay [3] (setting [7]) was -2%; in assay [3] (setting [8]) it was 59%; in assay [3] (at 50.0 µM) it was 59.5%; in assay [4] (setting [7]), -8%; in assay [4] (setting [8]), -8%; in assay [4] (at 50.0 µM), -14.9%. Further, the growth inhibition in assay [5] (setting [7]) is 1%; in assay [5] (setting [8]), 44%; in assay [5] (at 50.0 µM), 85.2% (active); in assay [6] (setting [7]), -9%; in assay [6] (setting [8]) it was 28%; in assay [6] (at 50.0 µM) it was 82.2% (active).
Turning to `CCCCCCCCCCCCCCN1CCSCC1`, the growth inhibition is 6% in assay [1] (setting [7]); 18% in assay [1] (setting [8]); 98.5% (active) in assay [1] (at 50.0 µM); 3% in assay [2] (setting [7]); 14% in assay [2] (setting [8]); 96% (active) in assay [2] (at 50.0 µM). For the same compound, the growth inhibition in assay [3] (setting [7]) is 4%; in assay [3] (setting [8]) it was 1%; in assay [3] (at 50.0 µM), 99% (active); in assay [4] (setting [7]), 5%; in assay [4] (setting [8]), 14%; in assay [4] (at 50.0 µM), 98.6% (active). For the same compound, the growth inhibition in assay [5] (setting [7]) was 9%; in assay [5] (setting [8]), 21%; in assay [5] (at 50.0 µM), 99% (active); in assay [6] (setting [7]) it was 5%; in assay [6] (setting [8]), 12%; in assay [6] (at 50.0 µM) it was 98.8% (active).
